Assay [1] deals with Klebsiella pneumoniae. The settings on record: Concentration 20 uM; ASSAY_TEST Inhibition of Bacterial Growth; detection method Absorption (OD600); MEDIA CAMHB; plate type 384well; NBS; CORNING #3640; time 18 hr.
In assay [2] the test system is Candida albicans. The settings on record: 20 µM.
For assay [3], the system named is Cryptococcus neoformans. Conditions: Concentration 20 uM; ASSAY_TEST Inhibition of Fungal Growth; detection method Resazurin; Absorption (OD600-OD570); plate type 384well; NBS; CORNING #3640. On the technique in general: The colour change of resazurin is a common sign of viable cells or microbes.

Results with a measured potency or affinity are listed apart.

For `CCN(CC)CCOC(=O)C1(C2CCCCC2)CCCCC1.Cl` [DICYCLOMINE HYDROCHLORIDE], the Inhibition – broadly, the drop in the measured response relative to a control, in per cent – in assay [1] was 5.74%; in assay [2], 3.82%; in assay [3], -0.13%.
In the case of `CN(C)CCCN1c2ccccc2CCc2ccccc21.Cl` [IMIPRAMINE HYDROCHLORIDE], the Inhibition in assay [1] came out at 11.14%; in assay [2], 0.7%; in assay [3], 0.01%.
Take `CC(CN1c2ccccc2Sc2ccccc21)N(C)C.Cl` (stereo not drawn) [PROMETHAZINE HYDROCHLORIDE]: the Inhibition in assay [1] was 0.77%; in assay [2], 3.31%; in assay [3] it was -6.2%.
Taken in the same sequence, the figures for `CC[C@H](C)C(=O)O[C@H]1C[C@@H](C)C=C2C=C[C@H](C)[C@H](CC[C@@H]3C[C@@H](O)CC(=O)O3)[C@H]21` [LOVASTATIN] were 12.43%, 17.1% and -5.68%.
With `O=C(O)c1cc(-c2ccc(F)cc2F)ccc1O` [DIFLUNISAL], the results for the Inhibition in assay [1], in assay [2] and in assay [3] were 3.43%, 13.4% and -3.56%, respectively.
For the molecule `CNCCCN1c2ccccc2CCc2ccccc21.Cl` [DESIPRAMINE HYDROCHLORIDE], the Inhibition in assay [1] is 6.09%; in assay [2], 2.92%.
For `CCC1=C(C)CN(C(=O)NCCc2ccc(S(=O)(=O)NC(=O)N[C@H]3CC[C@H](C)CC3)cc2)C1=O` [GLIMEPIRIDE], the Inhibition in assay [1] was 11.97%; in assay [2], 1.98%; in assay [3], -2.89%.
Taken in the same sequence, the figures for `CC(=O)C1(O)CCC2C3CC(C)C4=CC(=O)C=CC4(C)C3(F)C(O)CC21C` (stereo not drawn) were 4.1%, 2.21% and -3.1%.
Taken in the same sequence, the figures for `CN1CC(=O)N2[C@H](c3ccc4c(c3)OCO4)c3[nH]c4ccccc4c3C[C@@H]2C1=O` were 2.98%, -1.32% and -3.58%.
Taken in the same sequence, the figures for `O=C1[C@H](CC[C@H](O)c2ccc(F)cc2)[C@@H](c2ccc(O)cc2)N1c1ccc(F)cc1` [EZETIMIBE] were 2.21%, -1% and -1.78%.
Regarding `Cc1ccsc1C(=CCCN1CCC[C@@H](C(=O)O)C1)c1sccc1C.Cl` [TIAGABINE HYDROCHLORIDE], the Inhibition is 9.25% in assay [1], 1.98% in assay [2] and -3.18% in assay [3].
With `Cl.O[C@@H](c1cc(C(F)(F)F)nc2c(C(F)(F)F)cccc12)[C@H]1CCCCN1`, the Inhibition in assay [1] came out at 14.04%; in assay [2], 5.35%.
As to `CCCc1nc2c(C)cc(-c3nc4ccccc4n3C)cc2n1Cc1ccc(-c2ccccc2C(=O)O)cc1`, the Inhibition is 15% in assay [1], 1.9% in assay [2] and -31% in assay [3].
On to `CC(=O)CCCCn1cnc2c1c(=O)n(C)c(=O)n2C` [LOMIFYLLINE], for which the results for the Inhibition in assay [1], in assay [2] and in assay [3] were 10.43%, 2.63% and -0.96%, respectively.
In the same order, the values of `Cc1cccc(C)c1NC(=O)C1CCCCN1C.Cl` (stereo not drawn) [MEPIVACAINE HYDROCHLORIDE] are 9.49%, -0.43% and -0.84%.
Taken in the same sequence, the figures for `CC(=O)Nc1ccc(CC(=O)O)cc1` [ACTARIT] were 4.76%, -0.65% and 4.09%.
In the case of `COc1ccccc1OCC(O)CN1CCN(CC(=O)Nc2c(C)cccc2C)CC1.Cl.Cl` (stereo not drawn) [RANOLAZINE HYDROCHLORIDE], the figures for the Inhibition in assay [1], in assay [2] and in assay [3] were 1.09%, 1.45% and -5.35%, respectively.
Taken in the same sequence, the figures for `CCCCCCCCCCC[C@@H](C[C@@H]1OC(=O)[C@H]1CCCCCC)OC(=O)[C@H](CC(C)C)NC=O` [ORLISTAT] were 7.06%, 1.01% and -4.7%.
`CNCC[C@H](Oc1cccc2ccccc12)c1cccs1.Cl` [DULOXETINE HYDROCHLORIDE]: the Inhibition in assay [1] was 5.49%; in assay [2], 3.07%; in assay [3] it was -2.99%.
Taken in the same sequence, the figures for `COC(=O)Nc1nc2cc(C(=O)c3ccccc3)ccc2[nH]1` [MEBENDAZOLE] were 11.43%, 4.65% and 41.35%.
As to `CC(c1cc2ccccc2s1)N(O)C(N)=O` (stereo not drawn) [ZILEUTON], the Inhibition in assay [1] worked out at 4.07%; in assay [2], 5.22%; in assay [3], 2.66%.
Taken in the same sequence, the figures for `CNCCCCOc1ccccc1Cc1ccccc1.Cl` were 18.69%, 1.66% and -8.24%.
With `CCOC(=O)O[C@]1(C(=O)OCCl)CC[C@H]2[C@@H]3CCC4=CC(=O)C=C[C@]4(C)[C@H]3[C@@H](O)C[C@@]21C` [LOTEPREDNOL ETABONATE], the Inhibition was 0.28% in assay [1], 4.45% in assay [2] and 0.62% in assay [3].
`Cl.O=C(c1ccc(OCCN2CCCCC2)cc1)c1c(-c2ccc(O)cc2)sc2cc(O)ccc12` [RALOXIFENE HYDROCHLORIDE]: the Inhibition is 7.01% in assay [1], 0.43% in assay [2] and -13.3% in assay [3].
In the case of `C=C[C@H]1CN2CC[C@H]1C[C@@H]2[C@@H](O)c1ccnc2ccc(OC)cc12` [QUINIDINE], the values for the Inhibition in assay [1] and in assay [2] were 12.62% and -0.46%, respectively.
As for `CCCCC[C@H](O)/C=C/[C@H]1[C@H](O)CC(=O)[C@@H]1CCCCCCC(=O)O` [ALPROSTADIL], the Inhibition amounted to 7.2% in assay [1], 3.09% in assay [2] and 2.52% in assay [3].
In the same order, the values of `NC(=O)N1c2ccccc2CC(=O)c2ccccc21` [OXCARBAZEPINE] are 3.69%, 2.7% and -4.73%.
Regarding `CC(CCc1ccccc1)NCC(O)c1ccc(O)c(C(N)=O)c1.Cl` (stereo not drawn) [LABETALOL HYDROCHLORIDE], the Inhibition in assay [1] was 19.39%; in assay [2] it was 4.68%; in assay [3], -9.04%.
Consider `C#C[C@]1(O)CC[C@H]2[C@@H]3CCc4cc(OC)ccc4[C@H]3CC[C@@]21C` [MESTRANOL], for which the Inhibition is 4.28% in assay [1], 4.15% in assay [2] and -7.53% in assay [3].
`CCCSc1ccc2[nH]c(NC(=O)OC)nc2c1` [ALBENDAZOLE]: the values for the Inhibition in assay [1], in assay [2] and in assay [3] were 3.18%, 2.62% and 42.52%, respectively.
Taken in the same sequence, the figures for `CC(=O)OCC(=O)[C@@]1(O)CC[C@H]2[C@@H]3C[C@H](C)C4=CC(=O)C=C[C@]4(C)[C@H]3[C@@H](O)C[C@@]21C` [METHYLPREDNISOLONE ACETATE] were 10.69%, -0.69% and -0.41%.
Taken in the same sequence, the figures for `CCCCN1CCCC1CNC(=O)c1cc(C#N)c2ccccc2c1OC` (stereo not drawn) [NAFADOTRIDE] were 16.43%, 4.38% and -22.16%.
Turning to `CCOC(=O)OC(C)OC1=C(C(=O)Nc2ccccn2)N(C)S(=O)(=O)c2ccccc21` (stereo not drawn) [AMPIROXICAM], the Inhibition in assay [1] is 12.2%; in assay [2], 0.25%; in assay [3] it was -3.23%.
Taken in the same sequence, the figures for `CC(=O)OCC(CCn1cnc2cnc(N)nc21)COC(C)=O` [FAMCICLOVIR] were 11.51%, 2.72% and -0.79%.
Regarding `CCCCNc1cc(C(=O)O)cc(S(N)(=O)=O)c1Oc1ccccc1` [BUMETANIDE], the figures for the Inhibition in assay [1], in assay [2] and in assay [3] were 11.75%, 3.22% and 1%, respectively.
Regarding `CC(C)(C)C(O)/C=C/c1ccc2c(c1)OCO2` (stereo not drawn) [STIRIPENTOL], the Inhibition is 6.61% in assay [1], 4.55% in assay [2] and 2.5% in assay [3].
`CC(C)(C)NCC(O)c1ccc(O)c(CO)c1.CC(C)(C)NCC(O)c1ccc(O)c(CO)c1.O=S(=O)(O)O` (stereo not drawn) [ALBUTEROL SULFATE]: the Inhibition in assay [1] is 17.78%; in assay [2], 3.1%; in assay [3], -3.67%.
In the same order, the values of `COc1ccnc(C[S+]([O-])c2nc3cc(OC(F)F)ccc3[n-]2)c1OC.O.[Na+]` (stereo not drawn) [PANTOPRAZOLE SODIUM] are 5.85%, 19.6% and -26.37%.
In the same order, the values of `C[C@H](N[C@@H](CCc1ccccc1)C(=O)O)C(=O)N1CCC[C@H]1C(=O)O` [ENALAPRILAT ANHYDROUS] are 8.45%, 2.99% and 1.01%.
Taken in the same sequence, the figures for `COc1cc(/C=C/c2ccc(O)cc2)cc(OC)c1` [PTEROSTILBENE] were 7.46%, 3.65% and -0.34%.
With `CC(=O)SCC(Cc1ccccc1)C(=O)NCC(=O)OCc1ccccc1` (stereo not drawn) [RACECADOTRIL], the Inhibition in assay [1] is 3.98%; in assay [2], 5.86%; in assay [3] it was -6.78%.
Turning to `NC(=O)N1c2ccccc2C=Cc2ccccc21` [CARBAMAZEPINE], the Inhibition in assay [1] is 5.59%; in assay [2] it was 4.45%; in assay [3] it was -2.39%.
On to `CS(=O)(=O)OCCCCOS(C)(=O)=O` [BUSULFAN], for which the Inhibition was 14.59% in assay [1], 3.72% in assay [2] and -1.79% in assay [3].
Taken in the same sequence, the figures for `Cc1ccc(Cl)c(Nc2ccccc2C(=O)[O-])c1Cl.O.[Na+]` [MECLOFENAMATE SODIUM] were 12.39%, 8.09% and 1.36%.
Taken in the same sequence, the figures for `CCOC(=O)c1ccc(OC(=O)CCCCCN=C(N)N)cc1.CS(=O)(=O)O` were 15.95%, 3.2% and -7.27%.
In the same order, the values of `CC(C)C[C@H](NC(=O)[C@@H](O)[C@H](N)Cc1ccccc1)C(=O)O` [UBENIMEX] are 12.45%, 0.73% and -0.18%.
With `CC(C)NCC(O)COc1ccc(CC(N)=O)cc1` (stereo not drawn) [ATENOLOL], the Inhibition in assay [1] is 8.57%; in assay [2] it was 3.26%; in assay [3], 1.62%.
Taken in the same sequence, the figures for `CCCCC(=O)OC1(C(=O)CO)CCC2C3CCC4=CC(=O)CCC4(C)C3C(O)CC21C` (stereo not drawn) were 9.82%, 3.16% and -1.86%.
Taken in the same sequence, the figures for `CCCC(=O)Nc1ccc(OCC(O)CNC(C)C)c(C(C)=O)c1.Cl` (stereo not drawn) [ACEBUTOLOL HYDROCHLORIDE] were 19.26%, 1.82% and -1.83%.
In the same order, the values of `CCOC(=O)C1=C(C)NC(C)=C(C(=O)OC)C1c1cccc(Cl)c1Cl` (stereo not drawn) [FELODIPINE] are 7.48%, 1.71% and -9.45%.
Regarding `CC(C)(C#N)c1cc(Cn2cncn2)cc(C(C)(C)C#N)c1` [ANASTROZOLE], the Inhibition in assay [1] was -11.78%; in assay [2], 1.23%; in assay [3], -3.6%.
In the same order, the values of `c1ccc2[nH]c(-c3cscn3)nc2c1` [THIABENDAZOLE] are 17.05%, 1.43% and -4.52%.
Regarding `N=c1cc(N2CCCCC2)nc(N)n1O`, the Inhibition in assay [1] was 8.77%; in assay [2] it was 2.93%; in assay [3], -7.74%.
Regarding `COCC1=C(C(=O)OC(C)OC(=O)OC(C)C)N2C(=O)[C@@H](NC(=O)/C(=N\OC)c3csc(N)n3)[C@H]2SC1` (stereo partly drawn) [CEFPODOXIME PROXETIL], the Inhibition in assay [1] amounted to 5.41%; in assay [2], 4.56%; in assay [3] it was 0.11%.
For `O=C(NCCO[N+](=O)[O-])c1cccnc1` [NICORANDIL], the Inhibition was 15.28% in assay [1], 1.66% in assay [2] and -0.1% in assay [3].
In the case of `CC(=O)OCC(=O)NCCCOc1cccc(CN2CCCCC2)c1.Cl` [ROXATIDINE ACETATE HYDROCHLORIDE], the Inhibition was 15.18% in assay [1], 3.06% in assay [2] and -4.65% in assay [3].
As to `CC1(C)O[C@@H]2C[C@H]3[C@@H]4C[C@H](F)C5=CC(=O)C=C[C@]5(C)[C@H]4[C@@H](O)C[C@]3(C)[C@]2(C(=O)CO)O1` [FLUNISOLIDE], the Inhibition in assay [1] is 10.74%; in assay [2], 7.13%; in assay [3] it was -6.19%.
